# Assay results published in the supplement of paper PMC6658780.
# Structures can show the parent of a compound that is named as a salt. ± gives the standard deviation of the averaged measurements.
# Test system: Escherichia coli ATCC BAA-2469
# Experiment: percent growth inhibition of drug alone vs DMSO control; higher = more growth inhibition
# Conditions: antibiotic (0.125x MIC): none (0.1% DMSO); 7 µM
# Procedure: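 Prestwick drugs tested at 20 uM and 7 uM with an antibiotic at 0.125x MIC (16 mg/L when MIC >128 mg/L) against E. coli ATCC BAA-2469 (NDM-1) in CAMHB, 384-well plates, duplicate runs. Percent growth inhibition was computed from OD600 (24 h minus 0 h) relative to DMSO wells. Drug + DMSO-only wells are also given. […]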
row,Compound,percent growth inhibition of drug alone
1,Nc1nnc(-c2cccc(Cl)c2Cl)c(N)n1 [Lamotrigine],2.35 ± 0.19%
2,CC(=O)OC[C@H]1O[C@@H]([S-])[C@H](OC(C)=O)[C@@H](OC(C)=O)[C@@H]1OC(C)=O.CCP(CC)CC.[Au+] [Auranofin],5.6 ± 2.6%
3,CCC[C@@H]1C[C@@H](C(=O)N[C@@H]([C@H]2O[C@H](SC)[C@H](O)[C@@H](O)[C@H]2O)[C@H](C)Cl)N(C)C1 [Clindamycin hydrochloride],12.8 ± 13%
4,CCCCCCCCCCCCCCCC[N+](C)(C)CCN(Cc1ccc(OC)cc1)c1ncccn1 [Thonzonium bromide],3.7 ± 4.2%
5,Cc1c(OCC(F)(F)F)ccnc1C[S+]([O-])c1nc2ccccc2[nH]1 (stereo unspecified) [Lansoprazole],2.04 ± 3.3%
6,Nc1ccn([C@@H]2O[C@H](CO)[C@@H](O)C2(F)F)c(=O)n1 [Gemcitabine],15.3 ± 12%
7,"Cc1cn([C@H]2C[C@H](N=[N+]=[N-])[C@@H](CO)O2)c(=O)[nH]c1=O [Zidovudine, AZT]",102 ± 2.3%
8,CCOC(=O)c1ccc(N)cc1 [Benzocaine],-0.533 ± 1.7%
9,CC1=C(/C=C/C(C)=C/C=C/C(C)=C\C(=O)O)C(C)(C)CCC1 [Isotretinoin],1.08 ± 2.4%
10,CO/N=C(\C(=O)N[C@@H]1C(=O)N2C(C(=O)O)=C(COC(N)=O)CS[C@H]12)c1ccco1 [Cefuroxime sodium salt],-0.846 ± 2.2%
11,C[C@H]1[C@H](NC(=O)/C(=N\OC(C)(C)C(=O)O)c2csc(N)n2)C(=O)N1S(=O)(=O)O [Aztreonam],13.2 ± 14%
12,C#C[C@]1(O)CC[C@H]2[C@@H]3CCC4=C(CCC(=O)C4)[C@H]3CC[C@@]21C [Norethynodrel],0.455 ± 0.56%
13,C#C[C@]1(OC(C)=O)CC[C@H]2[C@@H]3CCC4=C[C@@H](OC(C)=O)CC[C@@H]4[C@H]3CC[C@@]21C [Ethynodiol diacetate],-1.57 ± 7.4%
14,O=c1[nH]c(=O)n([C@H]2C[C@H](O)[C@@H](CO)O2)cc1C(F)(F)F [Trifluridine],4.84 ± 4.7%
15,COc1ccccc1OCC(O)CO (stereo unspecified) [Guaifenesin],-0.628 ± 1.6%
16,O=C1c2c(O)ccc(O)c2C(=O)c2c(NCCNCCO)ccc(NCCNCCO)c21 [Mitoxantrone dihydrochloride],7.78 ± 5.1%
17,CS(=O)(=O)c1ccc([C@@H](O)[C@@H](CF)NC(=O)C(Cl)Cl)cc1 [Florfenicol],21.5 ± 9.2%
18,CCOC(=O)c1ccc(OC(=O)CCCCCNC(=N)N)cc1 [Gabexate mesilate],3.5 ± 6.5%
19,COc1ccc2c(c1)c(CC(=O)OCC(=O)O)c(C)n2C(=O)c1ccc(Cl)cc1 [Acemetacin],2.19 ± 1%
20,CCN(CC)CCNC(=O)c1cc(Br)c(N)cc1OC [Bromopride],-0.123 ± 0.93%
21,Cn1c(=O)c2c(ncn2C)n(C)c1=O [Caffeine],1.12 ± 0.78%

# Same assay, conditions: antibiotic (0.125x MIC): none (0.1% DMSO); 20 µM
row,Compound,percent growth inhibition of drug alone
1,Nc1nnc(-c2cccc(Cl)c2Cl)c(N)n1 [Lamotrigine],1.91 ± 1.2%
2,CC(=O)OC[C@H]1O[C@@H]([S-])[C@H](OC(C)=O)[C@@H](OC(C)=O)[C@@H]1OC(C)=O.CCP(CC)CC.[Au+] [Auranofin],20.1 ± 20%
3,CCC[C@@H]1C[C@@H](C(=O)N[C@@H]([C@H]2O[C@H](SC)[C@H](O)[C@@H](O)[C@H]2O)[C@H](C)Cl)N(C)C1 [Clindamycin hydrochloride],35.5 ± 16%
4,O=C1OCCN1/N=C/c1ccc([N+](=O)[O-])o1 [Furazolidone],115 ± 13%
5,Cc1c(OCC(F)(F)F)ccnc1C[S+]([O-])c1nc2ccccc2[nH]1 (stereo unspecified) [Lansoprazole],4.77 ± 4.3%
6,Nc1ccn([C@@H]2O[C@H](CO)[C@@H](O)C2(F)F)c(=O)n1 [Gemcitabine],28.3 ± 14%
7,"Cc1cn([C@H]2C[C@H](N=[N+]=[N-])[C@@H](CO)O2)c(=O)[nH]c1=O [Zidovudine, AZT]",115 ± 12%
8,CN(C)c1ccc(O)c2c1C[C@H]1C[C@H]3[C@H](N(C)C)C(O)=C(C(N)=O)C(=O)[C@@]3(O)C(O)=C1C2=O [Minocycline hydrochloride],110 ± 14%
9,CCOC(=O)c1ccc(N)cc1 [Benzocaine],1.27 ± 1.7%
10,CC1=C(/C=C/C(C)=C/C=C/C(C)=C\C(=O)O)C(C)(C)CCC1 [Isotretinoin],3.78 ± 1.7%
11,CO/N=C(\C(=O)N[C@@H]1C(=O)N2C(C(=O)O)=C(COC(N)=O)CS[C@H]12)c1ccco1 [Cefuroxime sodium salt],-0.542 ± 0.39%
12,Nc1ncn(C2OC(CO)C(O)C2O)c(=O)n1 (stereo unspecified) [Azacytidine-5],111 ± 10%
13,C#C[C@]1(O)CC[C@H]2[C@@H]3CCC4=C(CCC(=O)C4)[C@H]3CC[C@@]21C [Norethynodrel],5.02 ± 3.1%
14,C#C[C@]1(OC(C)=O)CC[C@H]2[C@@H]3CCC4=C[C@@H](OC(C)=O)CC[C@@H]4[C@H]3CC[C@@]21C [Ethynodiol diacetate],-0.574 ± 3.8%
15,O=c1[nH]c(=O)n([C@H]2C[C@H](O)[C@@H](CO)O2)cc1C(F)(F)F [Trifluridine],11.3 ± 6.5%
16,COc1ccccc1OCC(O)CO (stereo unspecified) [Guaifenesin],-0.463 ± 1.9%
17,CCOC(=O)c1ccc(OC(=O)CCCCCNC(=N)N)cc1 [Gabexate mesilate],0.291 ± 0.37%
18,COc1ccc2c(c1)c(CC(=O)OCC(=O)O)c(C)n2C(=O)c1ccc(Cl)cc1 [Acemetacin],1.2 ± 0.59%
19,CCN(CC)CCNC(=O)c1cc(Br)c(N)cc1OC [Bromopride],1.57 ± 1.2%
20,Cn1c(=O)c2c(ncn2C)n(C)c1=O [Caffeine],-1.35 ± 0.22%
